TDP1 cell noCPT: qHTS for Inhibitors of human tyrosyl-DNA phosphodiesterase 1 (TDP1): qHTS in cells in absence of CPT | DT40 Tdp1-/- hTDP1 cells, no CPT, ATP luminescence, 48 h | Potency, µM (titrated, usually from 46.2 µM), without a hit: at the highest dose activity change, negative = growth inhibition, usual class: inhibitors | 420,000 tested, 15% active | AID 686978, 2013; note: nearly all actives have a fitted effect of over 55% in size
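Chicken DT40 Tdp1-/- cells stably complemented with human TDP1 were seeded at 400 cells/well with DMSO in place of 20 nM camptothecin. After compound pinning, cells grew at least 48 hr at 37 °C; viability read by CellTiter-Glo luminescence.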
KB-V1 cytotox: kills drug-selected multidrug resistant KB-V1 cells | KB-V1 MDR cells viability, CellTiter-Glo, 72 h | Potency, µM (titrated, usually from 46.1 µM), hits mostly cytotoxic | 400,000 tested, 3.4% active | AID 1347076; note: nearly all actives have a fitted effect of over 60% in size
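Drug-selected KB-V1 cells, grown in DMEM lacking phenol red with 10% FBS, receive compound titrations; after three days at 37 degrees C, surviving cell ATP is quantified by CellTiter-Glo luminescence and responses normalized and curve-fitted.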
DT40 TDP1 CPT: growth inhibition of DT40 Tdp1-/-;hTDP1 cells with camptothecin (screen for TDP1 inhibitors); 420,000 tested, 12% active; Potency, µM (series often up to 46.2 µM), for the others: at the top dose activity change, negative = growth inhibition, actives largely listed as inhibitors; chicken DT40 Tdp1-/-;hTDP1 cells + 20 nM CPT, ATP luminescence, 48 h; AID 686979; note: nearly all actives have a fitted effect of over 55% in size
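Chicken DT40 Tdp1-/- cells complemented with human TDP1, 400 cells/well, exposed to compounds plus 20 nM camptothecin for at least 48 h at 37 C; viability read as ATP content by CellTiter-Glo luminescence.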
HT1080 IDH1KD tx: toxicity to HT-1080 IDH1 knockdown cells (counter line); 360,000 tested, 2% active; Potency, µM (top dose mostly 46.1 µM), for the others: at the top dose activity, negative = toxicity, hits mostly cytotoxic; HT-1080 IDH1 knockdown viability, ATP luminescence, 48 h; AID 686971;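 note: 0% = DMSO wells and -100% = cell-free medium wells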
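IDH1KD HT-1080 cells, 750/well, RPMI + 5% FBS; compound pinned after 2 h settling; 48 h, 37 °C; CellTiter-Glo luminescence; % activity normalised to DMSO and no-cell wells; curves fitted, classed by r2 and efficacy.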
KB-3-1 cytotox: KB-3-1 parental cell cytotoxicity; KB-3-1 viability, CellTiter-Glo ATP luminescence, 72 h; Potency, µM (top dose mostly 46.1 µM), actives largely listed as cytotoxic; 400,000 tested, 1.4% active; note: nearly all actives have a fitted effect of over 60% in size
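KB-3-1 cells, DMEM (no phenol red) + 10% FBS; compound by pin transfer, 72 h, 37 °C. Readout: CellTiter-Glo luminescence after 10 min. Data normalized, curve-fitted.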
HT1080-NT tox: kills 2HG-producing HT-1080-NT fibrosarcoma cells | HT-1080-NT fibrosarcoma viability, CellTiter-Glo ATP luminescence, 48 h | Potency, µM (doses to about 46.1 µM), inactives show at the top dose activity, negative = less viability, usual class: cytotoxic | 360,000 tested, 1.6% active | AID 686970;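 note: NT is the 2HG producing partner of a matched IDH1 knockdown line; 0% = DMSO-treated cells and -100% = media-only wells without cells; nearly all actives have a fitted effect of over 55% in size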
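750 cells/well, RPMI + 5% FBS; 2 h settle, compound pin-transfer, 48 h at 37 degrees C. CellTiter-Glo 10 min RT, luminescence. Normalized to DMSO and media-only wells.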
* marks the source's active call; other numbers are inactive results; i = inactive; ? = inconclusive; . = no result given; ! = repeats disagree; [ ] = dose if it differs, or a comment. In the library only some 19% were active in any assay of this set; here they are far more common. Calls come from the whole dose curve; as a rule, active = well fitted curve in the direction sought with a large enough effect; inconclusive = small, poorly fitted or top-dose-only effect, or another doubt; inactive = no such curve, though single readings can be large; an effect the other way counts as inactive or inconclusive. Unless noted, % is set by controls: 0 for no effect and ±100 for the full control effect; potency is the fitted concentration of half-maximal effect.

SMILES | TDP1 cell noCPT | KB-V1 cytotox | DT40 TDP1 CPT | HT1080 IDH1KD tx | KB-3-1 cytotox | HT1080-NT tox
Nc1cc(Cl)cc(C(=O)O)c1Cl | -12% | i | 20% | 14% | i | 24%
CCCC1(CCC)C(=O)NC(=NCc2ccccc2)NC1=O | 13µM* | i | 10µM* | ? | ? | 15µM*
C=C1C2CC[C@@]3(C)C(c4ccoc4)OC(=O)C[C@@]13OC1CC(=O)C(C)(C)C(C(OC(C)=O)C(=O)OC)[C@@]12C (stereo not given in full) | -14% | . | ? | . | . | .
CCN(C1CCCCC1)S(=O)(=O)c1ccc(S(=O)(=O)N(CC(=O)Nc2ccccc2)C2CC2)cc1 | ? | 6.5µM* | ? | -10% | i | -2%
[O]=[Cr](=[O])([OH])[O][Cr](=[O])(=[O])[OH] | 17µM* | . | ? | . | . | .
CCCCn1c(=O)c(C(=O)Nc2cnccn2)c(O)c2ccccc21 | 5.2µM* | ? | 2.9µM* | -28% | 7.3µM* | -19%
CC(=O)NC1CCSC1=O (stereo not given) | 0%[21.1 µM] | . | 8%[21.1 µM] | . | . | .
COc1ccc(CNC(=O)c2sc(=O)n(Cc3ccc(C)cc3)c2C)cc1OC | 16µM* | 18µM* | ? | -1% | i | 4%
CCCCCCC(Cl)(Cn1ccnc1)c1ccccc1 (stereo not given) | 15µM* | ? | ? | -10% | ? | -7%
COc1cc(NS(=O)(=O)c2ccc3c(c2)oc(=O)n3C)cc(OC)c1OC | 9.2µM* | ? | 13µM* | ? | 7.3µM* | ?
COc1ccc(NC(=O)N2CCCC3(CCN(C(=O)Oc4ccccc4)CC3)C2)cc1 | -13% | . | -5% | . | . | .
C[C@]12CCC3C(CC[C@@H]4CC(=O)CC[C@]34C)C1CC[C@@H]2O (stereo not given in full) | -25% | ? | 0% | 1% | i | 1%
COc1ccccc1N1CCN(CCc2ccccc2)CC1 | -6% | i | ? | -18% | i | -4%
CCOP(=S)(OCC)SCCSCC | -8% | i | -14% | 13% | i | 23%
COc1ccc(-[n+]2c(-c3ccccc3)cc(-c3ccccc3)cc2-c2ccccc2)cc1 | 0.26µM* | i | 0.41µM* | 7.3µM* | 7.3µM* | 8.2µM*
CC(=O)c1cn(Cc2ccccc2C#N)c2ccccc12 | 1µM* | 1.8µM* | 2.1µM* | ? | ? | -8%
CN[C@H](C)CCC=C(C)C | ? | i | ? | . | i | .
COc1ccc(NC(=O)CN2C3CCC2CC(O)(c2cccnc2)C3)cc1OC (stereo not given) | -17% | i | -11% | -4% | i | -2%
C#C[C@]1(O)CCC2C3C(=O)C=C4C=CCC[C@]4(C)C3CC[C@@]21C (stereo not given in full) | ? | i | -23% | -8% | i | -8%
CCCCn1c(NS(=O)(=O)c2ccc(C)cc2)c(C(=O)OCC)c2nc3ccccc3nc21 | ? | ? | ? | -4% | i | -2%
CNCCc1ccc(O)c(O)c1 | 5.2µM* | i | 8.2µM* | ? | i | ?
O=C(NCCCN1CCOCC1)C(Cl)(Cl)Cl | -2% | i | 3% | 29% | i | 7%
Cn1c(=O)oc2cc(S(=O)(=O)N3CCC(C(=O)N4CC=C(c5ccccc5)CC4)CC3)ccc21 | 12µM* | i | 23µM* | 3% | ? | 0%
COC(=O)[C@]12CCC(C)(C)C[C@H]1[C@H]1C(=O)C=C3[C@@]4(C)C=C(C#N)C(=O)C(C)(C)[C@@H]4CC[C@@]3(C)[C@]1(C)CC2 | 1.1µM* | . | 1.2µM* | . | . | .
COc1ccc(C2=NCC(=S)Nc3ccc(Cl)cc32)cc1Cl | 21µM* | i | ? | -2% | i | 0%
SMILES | TDP1 cell noCPT | KB-V1 cytotox | DT40 TDP1 CPT | HT1080 IDH1KD tx | KB-3-1 cytotox | HT1080-NT tox
CC12C=CC(=O)C=C1CC(O)C1C2CCC2(C)C1CCC2(C)O (stereo not given) | -13% | i | 6% | 13% | ? | 13%
NC(=O)c1cc(N2CC2)c([N+](=O)[O-])cc1[N+](=O)[O-] | 0.037µM* | i | 0.15µM* | -10% | i | 0%
COc1ccc(-n2nc(C(=O)NCC(=O)N3CCC4(CC3)OCCO4)c3ccccc3c2=O)cc1Cl | ? | i | -11% | 4% | i | 7%
C(=C/c1ccccc1)/CN1CCN(CCOC(c2ccccc2)c2ccccc2)CC1 | 12µM* | . | 6.7µM* | . | . | .
COc1ccccc1N1CCN(C(=O)c2cc3c(-c4ccccc4F)nn(C)c3s2)CC1 | 6.5µM* | ? | ? | . | ? | .
O=[N+]([O-])c1ccc(N2CCCC2)c2ccncc12 | 21µM* | i | ? | -21% | i | -7%
CCCNC(=O)c1c(N)n(CC2CCCO2)c2nc3ccccc3nc12 (stereo not given) | 21µM* | ? | ? | -22% | i | -16%
Fc1cccc(-c2ccc3c(c2)CNCc2cnnn2-3)c1 | -9% | i | -18% | -4% | i | 1%
CCOc1ccc(C(C)=O)cc1Cn1ccsc1=N | -22% | i | -7% | -6% | i | -13%
CCC(=NC(C)c1ccccc1)c1c(O)n(C)c(=O)n(C)c1=O (stereo not given) | 7.3µM* | 2.6µM* | 21µM* | -26% | ? | -19%
Cn1cc(C(=O)N2CCC3(CC2)OCCO3)c2c3ccccc3n(C)c2c1=O | -6% | i | -13% | -11% | i | 14%
CC(C)CCOC(=O)c1c(N)n(CC2CCCO2)c2nc3ccccc3nc12 (stereo not given) | 21µM* | ? | ? | -8% | i | -17%
COC(=O)N1CCC2(CCN(CC(C)C)CC2)CC1 | -11% | . | -7% | . | . | .
Cc1nc2cnc(N3CCNCC3)nc2n(C)c1=O | -19% | . | 10% | . | . | .
